# Reference: PubChem BioAssay (EPA / NIEHS)
# Where “and” joins values, the source holds several entries; their conditions need not be identical. Equal entries are not always repeated. Results filed as inconclusive are left out. Calls of active or inactive are those of the source. The calls were made as follows: active = hit-call score of the fitted dose curve at least 0.9, where 1 is the maximum; inconclusive = response in the unintended direction; inactive = score below 0.9.
# Test system: frog Estrogen Receptor (ER2), gene 100174814
# Test: ATG_frER2_XSP2: Attagene TRANS-FACTORIAL Multi-Species (XSP2) HepG2 Assay for frog Estrogen Receptor (ER2) (AID 2283828)
# Experimental: ATG_XSP2_multi-species_TRANS is a cell-based, multiplexed assay created by modifying the existing Attagene TRANS-FACTORIAL system to include a panel of nuclear receptors from some or all the following species: human (Homo sapiens), mouse (Mus musculus), frog (Xenopus laevis), zebrafish (Danio rerio), chicken (Gallus gallus), and turtle (Chrysemys picta). The ECOTOX-FACTORIAL format uses HepG2, a human liver cell line, with measurements taken at 24 hours after chemical dosing in a 24-well plate. Xsp2 included 3 nM 6-alpha-fluorotestosterone and 1.5 nM norgestrel to stimulate the androgen receptor.ATG_frER2_XSP2 is one of 29 assay components measured or calculated from the ATG_XSP2_multi-species_TRANS assay. It is designed to make measurements of mRNA induction, a form of inducible reporter, as detected with fluorescence intensity signals by Reverse transcription polymerase chain reaction (RT-PCR) and Capillary electrophoresis technology.The assay endpoint ATG_frER2_XSP2 was analyzed in the positive analysis fitting direction relative to DMSO as the negative control and baseline of activity. Using a type of inducible reporter, measures of mRNA for gain-of-signal activity can be used to understand the reporter gene at the transcription factor-level as they relate to the gene ER. Furthermore, this assay endpoint can be referred to as a primary readout, because this assay has produced multiple assay endpoints where this one serves a reporter gene function. To generalize the intended target to other relatable targets, this assay endpoint is annotated to the nuclear receptor intended target family, where the subfamily is steroidal.
# Human liver HepG2 cells are transiently transfected with multiple reporter transcription units (MRTUs) in 6-well plates using FuGene 6 reagent (Roche; 3 ml FuGene/1 mg DNA). The MRTU constructs are regulated by a cis-regulating element (promoter). […] A major difference between the CIS and TRANS system is that in CIS activities of endogenous TFs are measured, whereas the TRANS assay evaluates changes in activities of exogenous, chimeric NR-Gal4 proteins. […] At the end of 24 hour incubation, total RNA was isolated using TriZol reagent (Invitrogen). The isolated RNA is then reverse-transcribed using oligo(dT) primer and Mo-MLV reverse transcriptase (Invitrogen) with DNAse I (Ambion) treatment for 30 min. The one-tenth of the produced cDNA was amplified by PCR using Taq DNA polymerase (Invitrogen) and two reporter sequence-specific primers. The PCR products were fluorescently labeled by primer extension with 6-arboxyfluorescein (6-FAM) 5'-labeled reporter sequence-specific primer (2 min at 95 C, 20 s at 68 C and 10 min at 72 C) and these products were digested with 5U of HpaI (New England Biolabs) for 2h at 37 C. The fragments were purified using Qiaquick PCR columns (Qiagen), analyzed on an ABI 3130xL genetic analyzer (Applied Biosystems) with peak positions identified by using a set of X-rhodamine (ROX)-labeled MapMarker1000 molecular weight standards (BioVentures). The raw capillary electrophoresis data was processed using Attagraph software (Attagene).
Compound,AC50,outcome
N#Cc1c[nH]cc1-c1cccc2c1OC(F)(F)O2,1.22 µM (active) and 859 nM (active),–
COP(=S)(OC)Oc1ccc([N+](=O)[O-])c(C)c1,85.1 µM (active),–
CC1(C)CCC(=Cc2ccc(Cl)cc2)C1(O)Cn1cncn1 (stereo not given),63 µM (active),–
CC1(C)C(C=C(Cl)Cl)C1C(=O)OC(C#N)c1cccc(Oc2ccccc2)c1 (stereo not given),63.6 µM (active),–
Cc1c(COC(=O)[C@@H]2[C@H](/C=C(\Cl)C(F)(F)F)C2(C)C)cccc1-c1ccccc1,100 µM (active),–
CCN(CC)C(=O)C(C)Oc1cccc2ccccc12 (stereo not given),25.5 µM (active),–
CC(C)NC(=O)N1CC(=O)N(c2cc(Cl)cc(Cl)c2)C1=O,–,inactive
C=C(C)CN(CC)c1c([N+](=O)[O-])cc(C(F)(F)F)cc1[N+](=O)[O-],10.5 µM (active) and 7.61 µM (active),–
COP(=S)(OC)SCn1nnc2ccccc2c1=O,–,inactive
CSC(=O)c1c(C(F)F)nc(C(F)(F)F)c(C(=O)SC)c1CC(C)C,5.69 µM (active),–
